Experimental data published in PubChem BioAssay AID2690 (NMMLSC, 2010).
The campaign covered roughly 330,000 compounds. About 590 (0.18%) were called active.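 The calls were made as follows: active = superoxide response under a set limit, about three screen SD below normal (cut at about 65% in these data); inactive = the rest.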 The entries come from a sample that favours actives as a whole.

Test: yeast aging ROS inhibitors as calorie-restriction mimetics – HTS, primary screen (AID 2690);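 also: yeast aged for seven days with compound at 30 °C before DHE staining; 100% = average MFI of all compound-treated wells on the plate with controls excluded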
Conditions: S. cerevisiae aged cells, superoxide DHE fluorescence; at 10 µM; hits give low values
For `O=C(COC(=O)c1ccccc1)Nc1ccc(Cl)cc1C(=O)c1ccccc1`, the superoxide response (% of plate mean) was 104% (inactive). For `O=C(CCNS(=O)(=O)c1ccccc1)Nc1ccc(Cl)cc1C(=O)c1ccccc1`, the superoxide response (% of plate mean) was 83.2% (inactive). In the case of `CN1CCN(C(=S)SCC(=O)Nc2ccc(Cl)cc2C(=O)c2ccccc2)CC1`, the superoxide response (% of plate mean) is reported as 63.3% (active). For `Cc1cc(C)cc(NC(=S)NC2CC3CCCC(C2)N3Cc2cccs2)c1` (stereo not given), the superoxide response (% of plate mean) was 101% (inactive). With `CNCC[C@H](Oc1ccc(C(F)(F)F)cc1)c1ccccc1` the superoxide response (% of plate mean) was 88.9% (inactive).
